RmlC RmlD mix = RmlC and RmlD coupled enzyme inhibitors, primary screen, biochemical, 384-well, compound mixtures, retest. RmlC/RmlD coupled enzyme inhibition, 384-well mixture HTS. inhibition, % at 5.5 µM. 110,000 tested, 0.39% active. AID 1532, 2009; in the data active = inhibition above about 30%, passing the limit was not always enough; inconclusive = no clear call, values can overlap the other calls
HIV RNase H inh-1 = HIV-1 RT RNase H inhibitors, primary screen, biochemical, fluorescence | inhibition, % at 10 µM | Gag-Pol polyprotein (Human immunodeficiency virus type 1 group M subtype B (isolate … | 65,000 tested, 1.9% active | RT-RNase H RNA/DNA duplex cleavage; in the data active = inhibition above about 50%
HIV RNase H inh-2 = HIV-1 RT RNase H inhibitors, retest, confirmation, biochemical; shares compounds with HIV RNase H inh-1; Recombinant RT RNase H, fluorescent RNA/DNA duplex cleavage; inhibition, % at 10 µM; 1,000 tested, 39% active; AID 651, 2007; in the data active = inhibition above about 48%; inconclusive = no clear call, values can overlap the other calls
An asterisk follows results filed as active; ? = inconclusive; . = not tested or not shown. The entries come from a sample that favours hits as a whole.

SMILES	RmlC RmlD mix	HIV RNase H inh-1	others
CCC(=O)Nc1sccc1C(=O)OC	9.0	-10.9
CCC(=O)Oc1ccc(-c2cnc3ccccc3n2)cc1	-14.7	.
O=C(O)C1CC(=O)N(c2ccc(OCc3ccc(Cl)cc3Cl)cc2)C1 (stereo unspecified)	8.2	.
CCN(CC)c1ccc(C2C(C(=O)OC(C)C)C(=O)CC(C)(O)C2C(=O)OC(C)C)cc1 (stereo unspecified)	-3.1	.
O=C(NC(=O)c1ccc(Cl)cc1)Nc1cc(N2CCCCC2)ncn1	.	75.5*	HIV RNase H inh-2=98.8*
COc1ccccc1Nc1ccc(C(=O)NC2CCCCC2)cn1	-18.6	-15.6
CCNc1cc2n(c(=O)n1)CCc1cc(OC)c(OC)cc1-2	17.3	-15.8
Cc1ccc(NC(=O)CSc2nnc(-c3ccc(S(=O)(=O)N4CCCC4)cc3)o2)cc1C	10.4	69.7*	HIV RNase H inh-2=68.7*
CC(C)(C)C1=Nn2c(nnc2-c2ccccn2)SC1	10.9	64.2*	HIV RNase H inh-2=69.5*
Cc1ccc(-c2nc(CS(=O)CC(=O)NCc3ccc(Cl)cc3)c(C)o2)cc1 (stereo unspecified)	5.6	-5.9
CCCc1cc(=O)oc2cc(C)c(CN3CCCC3)c(O)c12	.	27.3
COc1ccc(Cc2nc(-c3ccc(-n4cccc4)cc3)no2)cc1OC	-7.2	-52.6
CCOC(=O)c1c(NC(=O)CSc2nnc(Cc3ccccc3)o2)sc(C(C)=O)c1C	3.2	.
CNC(=O)c1ccc(-c2ccc(F)cc2)s1	7.9	.
c1ccc2oc(Cc3ccc(Cc4nc5ccccc5o4)cc3)nc2c1	16.1	.
CCCCCn1c(=O)c(C(=O)NCc2ccncc2)c(O)c2ccccc21	4.0	82.7*	HIV RNase H inh-2=56.8*
Cn1cccc1Cc1nnc(SCC(=O)NCc2ccccc2)n1-c1ccc(F)cc1	-8.9	-5.7
CC1CCc2cc(F)cc3c(=O)c(C(=O)O)cn1c23 (stereo unspecified)	8.5	1.7
Cc1nn(-c2ccccc2)c(=S)n1-c1ccccc1	-8.1	3.0
O=c1/c(=C/c2cccc3ccccc23)sc2ncnn12	-4.5	96.0*	HIV RNase H inh-2=0.5
COc1ccc(NC(=O)c2cc(-c3ccc(OC)c(OC)c3)on2)cc1OC	.	81.1*	HIV RNase H inh-2=32.1
CC(=O)NC(c1ccco1)c1ccc2cccnc2c1O (stereo unspecified)	.	-5.9
CCOc1cc(C(N)=O)cc(OCC)c1OCC	11.7	0.8
Cc1cccc(N2CCN(S(=O)(=O)c3ccc4c(c3)n(C)c(=O)c(=O)n4C)CC2C)c1 (stereo unspecified)	3.2	56.8*	HIV RNase H inh-2=?
COc1ccc(C(=O)/C=C(\C)Nc2ccc(NC(C)=O)cc2)cc1	-9.6	.
SMILES	RmlC RmlD mix	HIV RNase H inh-1	others
c1ccc(-c2nnc3sc(-c4ccncc4)nn23)cc1	-7.0	26.8
C/C=C/Cn1c(SCc2ccc(C)cc2)nc2c1c(=O)[nH]c(=O)n2C	3.4	-9.6
Cc1c(NS(=O)(=O)N2CCCCC2)c(=O)n(-c2ccccc2)n1C	6.6	.
O=c1c2ccccc2sn1-c1cc(S(=O)(=O)N2CCOCC2)ccc1N1CCCC1	-6.6	.
Cc1ccc(-n2c(=O)[nH]c3c(C(N)=O)nc(-c4ccc(C)o4)nc32)cc1	.	54.6*	HIV RNase H inh-2=37.4
COc1ccc(C2C(C(C)=O)=C(C)N=c3s/c(=C\c4ccco4)c(=O)n32)c(OC)c1 (stereo unspecified)	5.1	-0.7
O=C(CCn1c(=O)[nH]c2ccsc2c1=O)NCCc1ccc(Cl)cc1	1.5	.
Nc1c(C(=O)N2CCCCC2)sc(=S)n1-c1ccccc1	-0.5	96.8*	HIV RNase H inh-2=77.4*
CC(=O)c1c(C)nc2ccccn12	.	-2.2
COc1ccc(-n2nc(C(=O)O)nc2-c2ccccc2)cc1	-4.3	.
COc1cccc(C(c2sc3nc(C)nn3c2O)N2CCc3ccccc3C2)c1 (stereo unspecified)	-8.7	81.5*	HIV RNase H inh-2=-1.1
O=C(c1ccccc1)c1ccccc1C(=O)N1CCOCC1	13.7	-2.1
CN1C(=O)CC(N2CCN(C(=O)CN3CCCC3)CC2)C1=O (stereo unspecified)	12.4	-13.9
Cc1ccc(-c2nnn(CC(=O)N(CC(=O)NC3CCCC3)c3cnc4ccccc4c3)n2)o1	-6.8	9.6
Cc1nnc(N(C)C(=O)c2cccnc2)s1	12.6	-6.2
Cc1ccc(-c2nnc(SCC(=O)Nc3ccc(S(=O)(=O)N4CCCCCC4)cc3)o2)cc1	10.9	65.1*	HIV RNase H inh-2=?
COc1ccc(C2C(C(C)=O)=C(C)N=c3s/c(=C/c4ccc5c(c4)OCO5)c(=O)n32)cc1 (stereo unspecified)	.	69.6*	HIV RNase H inh-2=53.6*
O=C1C(Cl)=C(N2CCCCC2)C(=O)N1c1ccccc1Cl	-4.6	72.2*	HIV RNase H inh-2=40.0
c1ccc2c(c1)ncn2Cc1nnc2sc(-c3ccc4c(c3)OCO4)nn12	4.9	69.2*	HIV RNase H inh-2=61.1*
Cc1ccc(S(=O)(=O)N2CCCC(C(=O)NCCC3=CCCCC3)C2)cc1 (stereo unspecified)	-5.3	.
COc1ccc(Br)cc1C(=O)Nc1cccc(NC(=O)c2ccco2)c1	-3.3	-10.8
COc1cc(/C=C(/C#N)c2ccc(C)cc2)ccc1Oc1ccc([N+](=O)[O-])cn1	11.9	.
CSc1nccn1CC(=O)Nc1ccc(F)cc1	-7.2	-15.7
Fc1ccc(-c2nn3c(C4COc5ccccc5O4)nnc3s2)cc1 (stereo unspecified)	.	2.5
CCn1c(=O)cc(SCC(=O)NCCN2CCN(Cc3ccccc3)CC2)c2ccccc21	4.4	0.0
SMILES	RmlC RmlD mix	HIV RNase H inh-1	others
CCNC(=O)NC(=O)C(C)Sc1nnc(COc2ccccc2Cl)o1 (stereo unspecified)	-7.8	.
Cc1ccc(-n2c(SCC(=O)Nc3ccc4c(c3)OCO4)nnc2-c2cccs2)cc1	5.0	65.1*	HIV RNase H inh-2=29.5
CCOc1ccccc1NS(=O)(=O)N(C)C	0.3	.
Cn1c(=O)[nH]c(=O)c2c1nc(N1CCN(c3cccc(Cl)c3)CC1)n2CCCc1ccccc1	3.1	55.9*	HIV RNase H inh-2=1.3
CCN(C(=O)c1c(C)cc(=O)oc1C)c1ccc2c(c1)OCO2	-8.0	.
CC(C)c1nnc(NC(=O)CCC(=O)NCc2ccc3c(c2)OCO3)s1	-6.6	1.7
Cc1ccc(-c2nnn(CC(=O)N(Cc3cccs3)C(C(=O)NC3CCCC3)c3ccco3)n2)o1 (stereo unspecified)	-6.6	-4.7
COc1cc(-c2nn3c(-c4ccccc4)nnc3s2)cc(OC)c1OC	15.3	-5.5
CCn1c(N)c(C(=O)NCc2cccnc2)sc1=S	.	-14.0
c1ccc(Cc2nnc3sc(-c4cccs4)nn23)cc1	5.6	85.2*	HIV RNase H inh-2=32.7
N#Cc1c(N)n[nH]c1-c1cc2c([nH]1)CCCC2	-15.9	1.9
N#CC1=C(N)SC2(CCCCC2)SC1c1ccccc1 (stereo unspecified)	-2.9	59.4*	HIV RNase H inh-2=22.4
COc1ccc(N2CSC3=C(C#N)C(c4cc(OC)ccc4OC)CC(=O)N3C2)c(OC)c1 (stereo unspecified)	5.6	86.1*	HIV RNase H inh-2=66.9*
CCCCNC(=O)c1cc2c(=O)n3cccc(C)c3nc2n(Cc2ccccc2)c1=N	6.1	0.2
CNc1sc(C(=O)c2cccs2)c(N)c1-c1nc2ccccc2s1	.	75.0*	HIV RNase H inh-2=38.1
CC(C)c1ccc(-c2c(C#N)c(N)nc(SCC(=O)N3CCCCCC3)c2C#N)cc1	2.4	.
Cn1c(/C=N/c2nc3ccccc3[nH]2)nc2ccccc21	11.8	2.7
CC(C)(C)c1ccc(C(=O)Nc2nonc2-c2nc3ccccc3[nH]2)cc1	-9.3	60.0*	HIV RNase H inh-2=?

From PubChem BioAssay
